Laboratory results published in PubChem BioAssay (Tox21).
A number with no mark means an inactive call. Records with an inconclusive call do not appear. Entries that show only a call come without a potency. Active and inactive are the calls of the source. Unless noted, calls come from the whole dose curve.

Columns and labels:
[1] = Nuclear factor erythroid 2-related factor 2/antioxidant responsive element (Nrf2/ARE) small molecule agonists: qHTS cell viability counter screen in human keratinocytes (AID 1919968; active = well fitted curve in the direction sought with a large enough effect in the repeat runs; an effect the other way counts as inactive or inconclusive; note: nearly all actives have a fitted effect of over 55% in size; note: potency is the fitted concentration of half-maximal effect)
How it was run: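 Viability counter-screen: KeratinoSens reporter cells, DMSO-delivered compounds, 23 h at 37 C, CellTiter-Fluor fluorescence.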

[2] = Nuclear factor erythroid 2-related factor 2/antioxidant responsive element (Nrf2/ARE) small molecule agonists: luciferase reporter gene qHTS assay in human keratinocytes (AID 1919969); note: nearly all actives have a fitted effect of over 35% in size; note: potency is the fitted concentration of half-maximal effect
[3] = target: Gonadotropin-releasing hormone receptor (Homo sapiens) (UniProt P30968); test: Human gonadotropin-releasing hormone receptor (GnRHR) small molecule agonists, calcium flux assay in GnRHR-HEK293 cells (AID 1920063); note: nearly all actives have a fitted effect of over 35% in size; note: potency is the fitted concentration of half-maximal effect
How it was run: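 Tox21-format agonist screen using human GnRHR-expressing HEK293 cells and a fluorescent calcium dye; kinetic 3-min fluorescence reading after compound addition, 15-point concentration series run in triplicate.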

[4] = G protein-coupled receptor (GPCR) small molecule agonists, calcium flux assay: HEK293 wild type cell line counter screen (AID 1920065); note: potency is the fitted concentration of half-maximal effect
How it was run: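 In this agonist-mode screen, ATP is the positive control and DMSO the vehicle. Cells grow 18 h before a 1 h dye incubation at 37 C; signal is taken at Ex/Em 480/540 over 3 min.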

[5] = p53 small molecule agonists, cell-based qHTS assay with human liver microsomes: qHTS cell viability counter screen (AID 1963579); note: nearly all actives have a fitted effect of over 45% in size; note: potency is the fitted concentration of half-maximal effect
How it was run: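 Metabolically activated exposure: compounds, human liver microsomes and NADPH (0.5 mg/mL final apiece) were added to p53RE-bla cells seeded 5 h earlier, left 16 h at 37 C, and then assessed for viability by CellTiter-Glo luminescence.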

[6] = p53 small molecule agonists, cell-based qHTS assay (AID 1963582; active = well fitted activation curve with a large enough effect in the signal ratio in the repeat runs, not every such curve was filed as active; the % refers to the signal ratio)
How it was run: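 Agonist activity was scored from beta-lactamase FRET fluorescence in p53RE-bla cells treated 16 h at 37 C with compounds in DMSO, substrate incubation being 2 h at room temperature.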

[7] = target: 5-hydroxytryptamine receptor 2A (Homo sapiens) (UniProt P28223); test: 5-hydroxytryptamine receptor 2A (HTR2A) small molecule antagonists, cell-based qHTS assay (AID 1963586); note: nearly all actives have a fitted effect of over 45% in size; note: potency is the fitted concentration of half-maximal effect
How it was run: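 Antagonist-mode intracellular calcium assay: DOI (4 nM) added after 5 min compound pre-incubation at room temperature to dye-loaded HTR2A-CHO cells. Fluorescence followed for 3 min, sampled every second.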

[8] = target: 5-hydroxytryptamine receptor 2A (Homo sapiens) (UniProt P28223); test: 5-hydroxytryptamine receptor 2A (HTR2A) small molecule agonists, cell-based qHTS assay (AID 1963587); note: nearly all actives have a fitted effect of over 30% in size; note: potency is the fitted concentration of half-maximal effect
How it was run: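 HTR2A-CHO cells, plated 18 h at 37 C/5% CO2, dye-loaded 1 h at 37 C; compounds in DMSO added by pin tool (agonist mode). Intracellular calcium flux read as kinetic fluorescence on FDSS over 2 min at 1 s intervals.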

[9] = target: Muscarinic acetylcholine receptor M1 (Homo sapiens) (UniProt P11229); test: Cholinergic receptor muscarinic 1 (CHRM1) small molecule antagonists, cell-based qHTS assay (AID 1963588); note: nearly all actives have a fitted effect of over 40% in size; note: potency is the fitted concentration of half-maximal effect
How it was run: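 CHRM1-CHO calcium-flux assay, antagonist mode. Cells were seeded 18 h, dye-loaded 1 h at 37 C and given compound for 5 min at RT, then acetylcholine was added at 50nM. FDSS fluorescence was read 3 min; 15 concentrations, three runs.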

[10] = target: Muscarinic acetylcholine receptor M1 (Homo sapiens) (UniProt P11229); test: Cholinergic receptor muscarinic 1 (CHRM1) small molecule agonists, cell-based qHTS assay (AID 1963589); note: nearly all actives have a fitted effect of over 35% in size; note: potency is the fitted concentration of half-maximal effect
How it was run: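 Stable CHRM1-CHO cells (human receptor) were incubated 18 h, dye-loaded for 1 h at 37 C and exposed to test compounds for agonist activity, with calcium-dependent fluorescence followed kinetically.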

[11] = cAMP Responsive Elements (CRE) small molecule agonists, cell-based qHTS assay (AID 1963590)
How it was run: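 FRET-based beta-lactamase readout (LiveBLAzer B/G, 2 h RT) quantified CRE activation in HEK 293T CRE-bla cells after 3 h treatment with DMSO-dissolved compounds.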

[12] = cAMP Responsive Elements (CRE) small molecule antagonists, cell-based qHTS assay (AID 1963591; active = well fitted inhibition curve with a large enough effect in the signal ratio in the repeat runs, not every such curve was filed as active; the % refers to the signal ratio; note: potency is the fitted concentration of half-maximal effect)
How it was run: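 qHTS in CRE-bla HEK 293T cells: compound in DMSO, then 0.25 uM NKH477 (final), 3 h at 37 °C/5% CO2; beta-lactamase FRET read-out after 2 h substrate incubation.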

[13] = target: Beta-2 adrenergic receptor (Homo sapiens) (UniProt P07550); test: Adrenergic beta2 receptor (ADRB2) small molecule antagonists, cell-based qHTS assay (AID 1963592); note: nearly all actives have a fitted effect of over 50% in size; note: potency is the fitted concentration of half-maximal effect
How it was run: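 Cells (CHO, stable ADRB2 overexpression) incubated 18-20hr at 37C; compounds added from DMSO; agonist mix (1nM isoproterenol, 100uM IBMX, 25uM Ro-20-1724) added; 0.5hr RT; d2-cAMP and anti-cAMP-cryptate added; 1hr RT; 665/615 nm read.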

[14] = target: Beta-2 adrenergic receptor (Homo sapiens) (UniProt P07550); test: Adrenergic beta2 receptor (ADRB2) small molecule agonists, cell-based qHTS assay (AID 1963593);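 note: CHO cells stably overexpressing human ADRB2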
How it was run: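 CHO cells stably over-expressing ADRB2 were plated overnight at 37C, then dosed with compounds plus a stimulation mix containing 100uM IBMX and 25uM Ro-20-1724 for 0.5hr at room temperature. cAMP was measured by HTRF competition, 1hr.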

[15] = target: D(2) dopamine receptor (Homo sapiens) (UniProt P14416); test: Dopamine D2 receptor (DRD2) small molecule agonists, cell-based qHTS assay (AID 1963594); note: nearly all actives have a fitted effect of over 35% in size
How it was run: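 HEK293 cells stably expressing DRD2 were cultured 24 h at 37 C, then given Ro20-1724 (0.1 mM final) and compounds for 10 min at room temperature. NKH477 (200nM) was then added for 30 min. cAMP was read by HTRF.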

[16] = target: D(2) dopamine receptor (Homo sapiens) (UniProt P14416); test: Dopamine D2 receptor (DRD2) small molecule antagonists, cell-based qHTS assay (AID 1963595; active = well fitted inhibition curve with a large enough effect in the signal ratio in the repeat runs, with a control signal flat; the % refers to the signal ratio)
How it was run: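 Antagonism was scored as restored cAMP in HEK293-DRD2 cells. These cells were stimulated with 200 nM NKH477 and 12 nM quinpirole for 30 min at room temperature, in the presence of 0.1 mM Ro20-1724.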

[17] = p53 small molecule agonists, cell-based qHTS assay with rat liver microsomes: qHTS cell viability counter screen (AID 1963580); note: nearly all actives have a fitted effect of over 45% in size
How it was run: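 In HCT-116 cells carrying a p53 response element-bla reporter, compounds were metabolically activated in situ by rat liver microsomes with NADPH over 16 h. Cell ATP content then served as the cytotoxicity measure.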

[18] = p53 small molecule agonists, cell-based qHTS assay: qHTS cell viability counter screen (AID 1963581); note: nearly all actives have a fitted effect of over 45% in size
How it was run: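 Compounds are pinned onto HCT-116 p53RE-bla cells and left 16 h at 37 C. Following the reporter FRET read, ATP is quantified by CellTiter-Glo luminescence after 30 min at room temperature.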

[19] = target: KiSS-1 receptor (Homo sapiens) (UniProt Q969F8); test: Human kisspeptin (KISS1R) small molecule agonists, calcium flux assay in KISS1R-HEK293 cells (AID 1920064; active = well fitted curve in the direction sought with a large enough effect in the repeat runs; an effect the other way counts as inactive or inconclusive)
How it was run: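 Intracellular calcium mobilization in KISS1R-HEK293 cells was recorded by fluorescence (Ex/Em 480/540) for 3 min following compound addition to cells pre-loaded 1 h with calcium dye.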

[20] = p53 small molecule agonists, cell-based qHTS assay with rat liver microsomes (AID 1963578)
How it was run: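 Agonist mode in p53RE-bla reporter cells, with compounds co-incubated 16 h at 37 C alongside 0.5 mg/mL rat liver microsomes and 0.5 mg/mL NADPH (final), followed by a 2 h LiveBLAzer detection step.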

Muscarinic acetylcholine receptor M1 (Homo sapiens), sequence (P11229 whole entry, looked up): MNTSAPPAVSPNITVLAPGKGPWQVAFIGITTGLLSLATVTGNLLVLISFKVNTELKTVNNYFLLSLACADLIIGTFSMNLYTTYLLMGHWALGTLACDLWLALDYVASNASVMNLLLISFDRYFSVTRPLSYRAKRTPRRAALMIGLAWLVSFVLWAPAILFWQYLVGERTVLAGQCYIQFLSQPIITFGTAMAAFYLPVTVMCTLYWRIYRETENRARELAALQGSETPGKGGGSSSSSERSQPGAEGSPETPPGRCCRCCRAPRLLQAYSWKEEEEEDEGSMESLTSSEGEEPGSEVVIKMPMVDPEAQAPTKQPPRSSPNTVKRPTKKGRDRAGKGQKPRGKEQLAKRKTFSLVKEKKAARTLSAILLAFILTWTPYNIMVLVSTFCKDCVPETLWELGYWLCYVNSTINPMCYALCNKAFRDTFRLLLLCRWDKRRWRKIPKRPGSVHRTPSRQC
KiSS-1 receptor (Homo sapiens), sequence (Q969F8 whole entry, looked up): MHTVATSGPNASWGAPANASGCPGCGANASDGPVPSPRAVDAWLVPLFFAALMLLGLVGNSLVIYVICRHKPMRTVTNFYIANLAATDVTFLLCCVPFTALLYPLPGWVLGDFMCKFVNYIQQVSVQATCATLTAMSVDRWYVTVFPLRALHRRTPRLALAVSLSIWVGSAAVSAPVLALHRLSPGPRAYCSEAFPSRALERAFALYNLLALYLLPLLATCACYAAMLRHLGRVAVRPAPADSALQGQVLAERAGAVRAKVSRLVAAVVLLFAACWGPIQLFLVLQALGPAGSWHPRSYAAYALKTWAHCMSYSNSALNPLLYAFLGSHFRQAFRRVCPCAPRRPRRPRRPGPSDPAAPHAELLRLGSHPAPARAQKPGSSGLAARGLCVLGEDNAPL
D(2) dopamine receptor (Homo sapiens), sequence (P14416 whole entry, looked up): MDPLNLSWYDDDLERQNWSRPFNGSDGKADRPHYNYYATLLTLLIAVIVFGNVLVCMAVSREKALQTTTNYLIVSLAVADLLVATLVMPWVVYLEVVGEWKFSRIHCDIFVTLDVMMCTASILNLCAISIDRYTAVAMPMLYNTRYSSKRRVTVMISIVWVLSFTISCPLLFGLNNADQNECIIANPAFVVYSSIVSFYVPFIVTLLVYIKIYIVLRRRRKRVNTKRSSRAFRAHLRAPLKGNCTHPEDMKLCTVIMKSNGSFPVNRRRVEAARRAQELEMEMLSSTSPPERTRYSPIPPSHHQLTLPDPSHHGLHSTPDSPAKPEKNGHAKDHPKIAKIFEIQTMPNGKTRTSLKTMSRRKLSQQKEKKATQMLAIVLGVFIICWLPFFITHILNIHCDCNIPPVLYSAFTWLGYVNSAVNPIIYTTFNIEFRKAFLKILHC
5-hydroxytryptamine receptor 2A (Homo sapiens), sequence (P28223 whole entry, looked up): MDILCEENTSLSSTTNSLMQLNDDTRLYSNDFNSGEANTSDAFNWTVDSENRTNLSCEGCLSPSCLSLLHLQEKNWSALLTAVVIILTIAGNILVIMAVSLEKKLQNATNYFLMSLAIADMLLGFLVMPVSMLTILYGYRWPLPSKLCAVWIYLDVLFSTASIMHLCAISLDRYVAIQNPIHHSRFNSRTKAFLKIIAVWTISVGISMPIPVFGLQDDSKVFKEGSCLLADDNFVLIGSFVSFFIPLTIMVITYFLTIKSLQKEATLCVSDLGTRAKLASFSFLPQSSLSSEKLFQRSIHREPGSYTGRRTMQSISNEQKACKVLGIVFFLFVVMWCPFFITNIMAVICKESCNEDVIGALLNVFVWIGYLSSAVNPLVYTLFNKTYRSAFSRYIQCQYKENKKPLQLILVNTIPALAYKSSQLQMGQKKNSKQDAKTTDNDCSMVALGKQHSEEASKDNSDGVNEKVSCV
Beta-2 adrenergic receptor (Homo sapiens), sequence (P07550 whole entry, looked up): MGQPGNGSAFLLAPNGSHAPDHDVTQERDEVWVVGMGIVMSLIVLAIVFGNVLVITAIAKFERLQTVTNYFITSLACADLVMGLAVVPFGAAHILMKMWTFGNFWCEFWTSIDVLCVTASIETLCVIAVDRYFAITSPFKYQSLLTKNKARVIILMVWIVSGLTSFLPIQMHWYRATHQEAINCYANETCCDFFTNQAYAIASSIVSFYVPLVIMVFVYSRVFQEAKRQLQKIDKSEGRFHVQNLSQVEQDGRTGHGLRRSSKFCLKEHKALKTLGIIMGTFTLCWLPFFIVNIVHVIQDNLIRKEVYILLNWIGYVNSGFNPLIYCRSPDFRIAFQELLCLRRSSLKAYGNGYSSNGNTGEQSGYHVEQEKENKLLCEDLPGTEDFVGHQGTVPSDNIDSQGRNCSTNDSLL
Gonadotropin-releasing hormone receptor (Homo sapiens), sequence (P30968 whole entry, looked up): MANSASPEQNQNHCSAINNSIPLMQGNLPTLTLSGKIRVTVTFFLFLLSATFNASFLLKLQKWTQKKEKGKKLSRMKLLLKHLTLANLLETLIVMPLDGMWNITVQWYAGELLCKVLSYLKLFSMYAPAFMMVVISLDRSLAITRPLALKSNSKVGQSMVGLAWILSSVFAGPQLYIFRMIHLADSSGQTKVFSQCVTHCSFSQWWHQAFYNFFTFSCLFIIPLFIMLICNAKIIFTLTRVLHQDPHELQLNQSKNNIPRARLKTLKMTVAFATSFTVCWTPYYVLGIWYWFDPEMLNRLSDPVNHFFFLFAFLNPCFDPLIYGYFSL

SMILES	Potency [1]	Potency [2]	Potency [3]	Potency [4]	Potency [5]	Potency [6]	Potency [7]	Potency [8]	Potency [9]	Potency [10]	Potency [11]	Potency [12]	Potency [13]	Potency [14]	Potency [15]	Potency [16]	Potency [17]	Potency [18]	Potency [19]	Potency [20]
Nc1ccc(F)cc1F	inactive	inactive	inactive	inactive	inactive	inactive	inactive	inactive	inactive	inactive	inactive	inactive	inactive	inactive	inactive	inactive	–	–	–	–
Cc1ccccc1N=C(N)Nc1ccccc1C	inactive	inactive	inactive	inactive	inactive	–	inactive	inactive	7.35 µM (active)	inactive	inactive	inactive	inactive	–	inactive	inactive	inactive	inactive	–	–
CC(O)C1CCCCC1 (stereo not drawn)	inactive	inactive	inactive	–	–	–	inactive	inactive	inactive	inactive	–	inactive	inactive	–	–	inactive	inactive	inactive	inactive	–
CCCCCCCCOC(=O)c1cc(O)c(O)c(O)c1	61.1 µM (active)	inactive	34.7 µM (active)	inactive	inactive	–	inactive	49 µM (active)	inactive	–	–	30.6 µM (active)	inactive	–	inactive	–	inactive	–	–	–
C=C(C)C(=O)OCCO	inactive	inactive	inactive	inactive	inactive	–	inactive	inactive	inactive	inactive	inactive	inactive	–	–	inactive	inactive	inactive	inactive	–	–
CC=O	28.6 µM (active)	inactive	inactive	inactive	47.9 µM (active)	–	inactive	–	3.5 µM (active)	inactive	–	–	inactive	–	inactive	inactive	–	–	–	inactive
NC(=O)Cn1c(=O)cc(CCN2CCN(c3nccc4sccc34)CC2)c2ccc(F)cc21	inactive	inactive	inactive	inactive	–	inactive	–	inactive	23.7 µM (active)	inactive	–	–	27.3 µM (active)	–	inactive	inactive	–	inactive	–	inactive
CC(C)C(=O)OCCc1ccccc1	inactive	inactive	inactive	–	–	–	inactive	inactive	inactive	inactive	inactive	inactive	inactive	inactive	–	inactive	inactive	inactive	inactive	–
CC(=O)OC(C)C[N+](C)(C)C (stereo not drawn)	inactive	inactive	1.07 µM (active)	inactive	inactive	inactive	inactive	inactive	–	0.151 µM (active)	inactive	–	inactive	–	–	–	inactive	inactive	–	inactive
O=C1c2ccccc2Cc2ccccc21	inactive	61.6 µM (active)	inactive	inactive	inactive	inactive	–	inactive	–	–	–	–	inactive	–	inactive	inactive	inactive	inactive	–	inactive
COC(=O)C(C)=O	inactive	inactive	inactive	–	–	–	inactive	inactive	–	inactive	inactive	inactive	–	–	inactive	inactive	inactive	inactive	inactive	–
COc1cccc(N(C)C(=S)Oc2ccc3c(c2)CCCC3)n1	inactive	inactive	inactive	inactive	–	–	5.79 µM (active)	inactive	inactive	inactive	inactive	inactive	inactive	–	inactive	inactive	inactive	inactive	–	inactive
O=C(Cl)c1ccc(F)c(Cl)c1	inactive	inactive	inactive	inactive	inactive	inactive	inactive	inactive	inactive	inactive	inactive	inactive	inactive	–	inactive	inactive	inactive	–	–	inactive
CC1=Nc2ccc3ccccc3c2C1(C)C	inactive	68.6 µM (active)	38.9 µM (active)	inactive	inactive	–	–	inactive	–	–	–	–	–	–	inactive	inactive	inactive	inactive	–	inactive
CC(C)(C)c1cc(O)c(C(C)(C)C)cc1O	inactive	15.4 µM (active)	5.49 µM (active)	34.7 µM (active)	inactive	–	14.9 µM (active)	1.1 µM (active)	18.8 µM (active)	11 µM (active)	inactive	inactive	inactive	inactive	inactive	inactive	inactive	inactive	–	inactive
CC(=O)Nc1ccc(S(=O)(=O)Cl)cc1	inactive	inactive	inactive	inactive	inactive	–	inactive	inactive	inactive	inactive	inactive	inactive	inactive	inactive	–	inactive	inactive	inactive	–	–
Cc1ncc([C@@H](CCCCCCc2ccc3c(n2)NCCC3)CC(=O)O)cn1	inactive	inactive	inactive	–	–	–	–	inactive	inactive	inactive	inactive	0.545 µM (active)	inactive	inactive	inactive	–	inactive	–	inactive	–
C=COCCOCCOC=C	inactive	inactive	inactive	inactive	inactive	inactive	inactive	inactive	inactive	inactive	inactive	inactive	inactive	inactive	inactive	inactive	inactive	inactive	–	inactive
COC(=O)c1ccc(C(=O)O)cc1	inactive	inactive	inactive	inactive	inactive	inactive	–	inactive	inactive	inactive	inactive	inactive	inactive	–	inactive	inactive	inactive	–	–	–
Cc1nc2c([nH]1)c(=O)n(C)c(=O)n2Cc1ccco1	inactive	inactive	inactive	–	inactive	–	inactive	inactive	inactive	inactive	–	inactive	inactive	–	–	inactive	–	inactive	–	–
CC/C=C\CCCCCCCCCCOC(C)=O	inactive	inactive	inactive	inactive	inactive	–	–	inactive	inactive	inactive	inactive	inactive	inactive	inactive	inactive	inactive	inactive	inactive	–	–
CCCCCCCOC(=O)CCC	inactive	inactive	inactive	inactive	inactive	–	inactive	inactive	–	inactive	inactive	–	inactive	inactive	inactive	inactive	inactive	inactive	–	–
Cc1[nH]cnc1C[C@H]1CCc2c(C)c3ccccc3n2C1=O	inactive	inactive	–	inactive	inactive	inactive	1.46 µM (active)	42.6 µM (active)	25.9 µM (active)	inactive	inactive	inactive	23.7 µM (active)	–	inactive	–	inactive	inactive	inactive	inactive
CC1=C(CC(=O)O)c2cc(F)ccc2/C1=C\c1ccc(S(C)(=O)=O)cc1	inactive	inactive	inactive	inactive	inactive	–	–	–	–	–	–	–	inactive	–	inactive	–	inactive	inactive	–	–
Cc1c(O)cccc1O	inactive	inactive	inactive	inactive	inactive	–	inactive	inactive	–	inactive	–	–	–	inactive	inactive	inactive	–	inactive	–	–
N#Cc1ccccc1C#N	inactive	inactive	inactive	inactive	inactive	–	inactive	inactive	inactive	inactive	inactive	inactive	inactive	inactive	inactive	inactive	inactive	–	–	–
c1coc(Cn2cccc2)c1	inactive	inactive	–	inactive	inactive	inactive	inactive	–	inactive	–	inactive	–	30.6 µM (active)	–	–	inactive	inactive	inactive	inactive	inactive
C[C@]12CCC(=O)C=C1C=C[C@@H]1[C@@H]2CC[C@@]2(C)[C@H]1CC[C@@]21CCC(=O)O1	inactive	inactive	–	inactive	inactive	inactive	inactive	inactive	–	inactive	–	–	inactive	inactive	–	inactive	inactive	inactive	inactive	inactive
